Molecules are shown by their SMILES. The panel holds about 79,000 compounds, 15% with a hit somewhere; the sample as a whole holds those more often. A number with no mark means an inactive call. Active and inactive are the calls of the source. Cut-off read from the data, not from the text of the source: active = growth inhibition above about 70%; inactive = the rest.

One test can be described thus: NCI Yeast Anticancer Drug Screen. Data for the sgs1 strain (AID 173).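 Note: 0% = growth of vehicle-only control cultures.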 The conditions noted are these: S. cerevisiae sgs1 mutant, at 33.0 µM, active compounds read high. The method, boiled down:
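Growth of a yeast strain bearing a defined genetic alteration is measured after compound treatment. Inhibition is expressed relative to vehicle-only controls.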
For `C/C(=N\NC(=S)SCc1ccccc1)c1ccccn1`, the growth inhibition is 97% (active).
On the same count and under the same terms, for `CC[C@@]1(O)C(=O)OCc2c1cc1n(c2=O)Cc2cc3c(N)cccc3nc2-1` the value was 5%; for `CN(C)c1ccc(Sc2ccc3nc(N)nc(N)c3c2)cc1`, 17%; for `CC(=O)OCCOCNC(=S)N/N=C(\C)c1cnccn1`, 41%.
On the same count and under the same terms, the value for `COc1ccc(C2c3cc4c(cc3OC(C)(O)C2C)OCO4)c(OC)c1` (stereo not given) was 18%; that for `COc1ccc(Br)c(C(=O)Sc2nnnn2-c2cccc(Cl)c2)c1` was 49%.
Regarding `O=C(NNc1ccnc2cc(Cl)ccc12)/C(=C\c1ccccc1Cl)NC(=O)c1ccccc1`, the growth inhibition is 38%.
Turning to `CSC(=S)Nc1cccc(C)n1`, the growth inhibition was -6%.
On to `O=C(/C=C\c1ccc(Cl)cc1Cl)c1cccs1`, for which the growth inhibition was 33%.
On the same count and under the same terms, for `COc1ccc(-c2cn(-c3ccc(I)cc3)c3ncnc(N)c23)cc1` the value was 26%; for `COc1cc(/C=C2\CCc3ccccc3C2=O)cc(OC)c1OC`, 61%.
On the same count and under the same terms, the value for `CC(C)/C(Cl)=N\OC(=O)Nc1cccc(Cl)c1` was 1%; that for `CC1(C)[C@@H]2CC[C@]1(C)[C@H](OC(=O)CSC#N)C2` was 94% (active); that for `NNC(=O)CCc1ccc2ccc3ccccc3c2c1` was 22%.
As for `COc1ccc(/C(C)=N/OC(=O)c2c(-c3ccccc3Cl)noc2C)cc1CN1CCOCC1`, the growth inhibition was 30%.
With `C=CC(C)(O)CCC1C(=C)C(O)CC2C(C)(C)CCCC12C` (stereo not given), the growth inhibition was 53%.
On the same count and under the same terms, the value for `S=C(Nc1ccc(Cl)c(Cl)c1)SCc1ccc2c(c1)OCO2` was 99% (active); that for `COc1cc(C2C3=C(COC3=O)Oc3cc4c(cc32)OCO4)ccc1O` (stereo not given) was 14%.
On the same count and under the same terms, for `S=C(Nc1ccc(Cl)cc1)SC1CCCCC1` the value was 98% (active); for `COC1=CC(=O)C2C(C1=O)C(c1ccc(Cl)cc1)[C@@H]2C` (stereo not given in full), 99% (active); for `c1ccc(-c2nc3cccnc3s2)cc1`, -3%.
As to `COc1ccc(/C=C2\SC(=S)N(/C=C/c3nc4ccccc4[nH]c3=O)C2=O)cc1OC`, the growth inhibition is 85% (active).
For `CCCN(CCC)CC(O)c1cc(-c2ccc(Cl)cc2)nc2c(C)c(Cl)ccc12` (stereo not given), the growth inhibition is 97% (active).
As for `O=C(Nc1ccccc1)OCCc1ccc(Cl)c(Cl)c1`, the growth inhibition is 22%.
On the same count and under the same terms, for `CC(O)C(O)C(O)C(/C=N\Nc1ccccc1)=N/Nc1ccccc1` (stereo not given) the value was 68%; for `C#CCCCc1ccccc1`, -12%.
Same read-out and setting: for `CC(=O)Cc1ccc[cH-]1.[Fe+2].c1cc[cH-]c1` the value was 23%; for `Cc1cc(I)ccc1N`, 90% (active); for `FC(F)(F)c1cc(NC(=S)N2c3ccccc3-n3cccc3C2c2cccnc2)cc(C(F)(F)F)c1` (stereo not given), -2%.
On the same count and under the same terms, for `CC(C)(CN1CCCCC1)C(=O)CC(SCCS(=O)(=O)O)c1ccc(Br)cc1` (stereo not given) the value was 42%; for `C[Si](C)(C)CNC(=O)OCc1ccccc1`, 1%; for `CC(C(=O)N1C(=O)N(C(=O)[C@H](C)C(O)c2ccccc2)[C@H](c2ccccc2)[C@H]1c1ccccc1)[C@@H](O)c1ccccc1` (stereo not given in full), 65%.
As to `Oc1cccc2c(Cl)ccnc12`, the growth inhibition is 96% (active).
Same read-out and setting: for `O=C1C=CC(=C(c2ccccc2)c2ccccc2)c2ccccc21` the value was 10%; for `S=C(S)NN1CCOCC1`, 54%.

Still in this test, the particulars now being: S. cerevisiae sgs1 mutant, at 100.0 µM, active compounds read high.
As for `C/C(=N\NC(=S)SCc1ccccc1)c1ccccn1`, the growth inhibition is 94% (active).
On to `CC[C@@]1(O)C(=O)OCc2c1cc1n(c2=O)Cc2cc3c(N)cccc3nc2-1`, for which the growth inhibition is 8%.
On to `CN(C)c1ccc(Sc2ccc3nc(N)nc(N)c3c2)cc1`, for which the growth inhibition is 18%.
On the same count and under the same terms, for `CC(=O)OCCOCNC(=S)N/N=C(\C)c1cnccn1` the value was 80% (active); for `COc1ccc(C2c3cc4c(cc3OC(C)(O)C2C)OCO4)c(OC)c1` (stereo not given), 98% (active).
For `COc1ccc(Br)c(C(=O)Sc2nnnn2-c2cccc(Cl)c2)c1`, the growth inhibition is 94% (active).
Still for that read-out and setting: the value for `O=C(NNc1ccnc2cc(Cl)ccc12)/C(=C\c1ccccc1Cl)NC(=O)c1ccccc1` was 38%.
Same read-out and setting: for `CSC(=S)Nc1cccc(C)n1` the value was 62%.
Still for that read-out and setting: for `O=C(/C=C\c1ccc(Cl)cc1Cl)c1cccs1` the value was 45%.
Turning to `COc1ccc(-c2cn(-c3ccc(I)cc3)c3ncnc(N)c23)cc1`, the growth inhibition was 29%.
Regarding `COc1cc(/C=C2\CCc3ccccc3C2=O)cc(OC)c1OC`, the growth inhibition was 86% (active).
On to `CC(C)/C(Cl)=N\OC(=O)Nc1cccc(Cl)c1`, for which the growth inhibition was 2%.
Still for that read-out and setting: the value for `CC1(C)[C@@H]2CC[C@]1(C)[C@H](OC(=O)CSC#N)C2` was 97% (active); that for `NNC(=O)CCc1ccc2ccc3ccccc3c2c1` was 52%.
Take `COc1ccc(/C(C)=N/OC(=O)c2c(-c3ccccc3Cl)noc2C)cc1CN1CCOCC1`: the growth inhibition was 78% (active).
The same measure, in the same setting: for `C=CC(C)(O)CCC1C(=C)C(O)CC2C(C)(C)CCCC12C` (stereo not given) the value was 72% (active); for `S=C(Nc1ccc(Cl)c(Cl)c1)SCc1ccc2c(c1)OCO2`, 96% (active).
Same read-out and setting: for `COc1cc(C2C3=C(COC3=O)Oc3cc4c(cc32)OCO4)ccc1O` (stereo not given) the value was 59%.
As to `S=C(Nc1ccc(Cl)cc1)SC1CCCCC1`, the growth inhibition was 98% (active).
On the same count and under the same terms, the value for `COC1=CC(=O)C2C(C1=O)C(c1ccc(Cl)cc1)[C@@H]2C` (stereo not given in full) was 98% (active); that for `c1ccc(-c2nc3cccnc3s2)cc1` was -9%.
The same measure, in the same setting: the value for `COc1ccc(/C=C2\SC(=S)N(/C=C/c3nc4ccccc4[nH]c3=O)C2=O)cc1OC` was 94% (active); that for `CCCN(CCC)CC(O)c1cc(-c2ccc(Cl)cc2)nc2c(C)c(Cl)ccc12` (stereo not given) was 95% (active).
`O=C(Nc1ccccc1)OCCc1ccc(Cl)c(Cl)c1`: the growth inhibition is 47%.
Still for that read-out and setting: for `CC(O)C(O)C(O)C(/C=N\Nc1ccccc1)=N/Nc1ccccc1` (stereo not given) the value was 98% (active).
Take `C#CCCCc1ccccc1`: the growth inhibition is 89% (active).
Same read-out and setting: the value for `CC(=O)Cc1ccc[cH-]1.[Fe+2].c1cc[cH-]c1` was 46%.
As for `Cc1cc(I)ccc1N`, the growth inhibition was 91% (active).
With `FC(F)(F)c1cc(NC(=S)N2c3ccccc3-n3cccc3C2c2cccnc2)cc(C(F)(F)F)c1` (stereo not given), the growth inhibition is 1%.
Still for that read-out and setting: the value for `CC(C)(CN1CCCCC1)C(=O)CC(SCCS(=O)(=O)O)c1ccc(Br)cc1` (stereo not given) was 62%; that for `C[Si](C)(C)CNC(=O)OCc1ccccc1` was 4%.
On the same count and under the same terms, for `CC(C(=O)N1C(=O)N(C(=O)[C@H](C)C(O)c2ccccc2)[C@H](c2ccccc2)[C@H]1c1ccccc1)[C@@H](O)c1ccccc1` (stereo not given in full) the value was 70% (active).
With `Oc1cccc2c(Cl)ccnc12`, the growth inhibition is 98% (active).
Turning to `O=C1C=CC(=C(c2ccccc2)c2ccccc2)c2ccccc21`, the growth inhibition was 18%.
The same measure, in the same setting: the value for `S=C(S)NN1CCOCC1` was 50%.
